PubChem BioAssay (NCATS)
Results filed as inconclusive are left out. A number with no mark means an inactive call. Calls of active or inactive are those of the source. The call rests on the fitted dose curve; in most records, active means well fitted inhibition curve with a large enough effect; inconclusive means small, poorly fitted or top-dose-only effect; inactive means flat fitted curve, though single readings scatter.

The compounds below were run on Zika virus NS2B-NS3 protease (assay: Primary screen GU AMC qHTS for Zika virus inhibitors (AID 1347154;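 further: 0% = no-inhibitor control and -100% = no-enzyme control; nearly all actives have a fitted effect of over 70% in size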)). Details: Zika NS2B-NS3 unlinked protease, AMC fluorogenic substrate; series mostly up to 54.1 µM; activity change, negative = inhibition: at the top concentration.
From the text: Avindra Nath, Ph.D., National Institute of Neurological Disorders and Stroke (NINDS), Bethesda, MD
Radhakrishnan Padmanabhan, Ph.D., Georgetown University (GU), Washington D.C.
Zika Virus causes congenital defects, including microcephaly and is associated with Guillain-Barre syndrome, eningoencephalitis and myelitis in infected adult. […] Using a target-based approach, we hope to establish a screening paradigm to uncover novel, cell-active NS2B-NS3 protease (Zika Virus) specific inhibitors from NCATS' collection of small molecules using qHTS.
Early Translation Branch (ETB)
National Center for Advancing Translational Sciences (NCATS), Rockville, MD
National Institute of Health (NIH), Bethesda, Maryland
Padmanabhan lab provided the NS2B hydrophilic domain and NS3 protease domain in a noncovalent complex used for the unlinked assay. Control compound aprotinin is obtained from Thermo Scientific (#78432; Waltham, Massachusetts). NS2B-NS3 AMC substrate (Bz-Nle-Lys-Arg-Arg-AMC; Nle-KRR-AMC) purchased from Bachem (#I-1995; Torrance, CA). Ac-VKTGKR-AMC purchased from Genscript or Bachem, Ac-FAAGKR-AMC purchased from Genscript, Ac-GLVKRR-AMC purchased from Genscript, Ac-LKKR-AMC purchased from Genscript.
GU AMC unlinked NS2B-NS3 protease qHTS protocol
Briefly, 3 microL of Zika virus unlinked NS2B-NS3 protease (25 nM for linked final concentration), in assay buffer (10 mM Tris-HCl pH 8.0 with 0.01% Tween 20) was dispensed into a 1,536-well solid-bottom black plate (Greiner Bio One, Monroe, NC). […] Plates were then read immediately on a ViewLux High-throughput CCD imager (PerkinElmer, Waltham, MA) equipped with standard UV fluorescence optics (340(30) nm excitation, 450(20) nm emission) then incubated (room temperature, protected from light) for 15 minutes (~20% conversion). The change in fluorescence intensity over the 15-minute reaction period was normalized against no-inhibitor and no-enzyme controls and the resulting percent inhibition data were fitted to a 4-parameter Hill equation. Aprotinin was used as the intraplate control.

Compound | outcome | activity change, negative = inhibition
COc1cc(C(=O)OCCCN2CCCN(CCCOC(=O)c3cc(OC)c(OC)c(OC)c3)CC2)cc(OC)c1OC | inactive | 
CCCCNc1ccc(C(=O)OCCN(C)C)cc1 |  | 1.86%
c1ccc2c(c1)CCCC2C1=NCCN1 (stereo not given) |  | -5.4%
CC(C)(Oc1ccc(CCNC(=O)c2ccc(Cl)cc2)cc1)C(=O)O | inactive | 
C[C@@H](O)[C@H]1C(=O)N2C(C(=O)O)=C(SCCN=CN)C[C@H]12 |  | -4.91%
CN1CCN(CC(=O)N2c3ccccc3C(=O)Nc3cccnc32)CC1 | inactive | 
Cc1cc(C)c(/C=C2\C(=O)Nc3ccccc32)[nH]1 |  | -5.98%
CN(C)CC/C=C1\c2ccccc2COc2ccccc21 | inactive | 
O=C(O)CN(CCOCCOCCN(CC(=O)O)CC(=O)O)CC(=O)O |  | -0.967% [at 0.59 µM]
CO[C@@]1(NC(=O)CSCC#N)C(=O)N2C(C(=O)O)=C(CSc3nnnn3C)CS[C@@H]21 |  | -1.66%
CC(C)COCC(CN(Cc1ccccc1)c1ccccc1)N1CCCC1 (stereo not given) | inactive | 
CNC1(C)C2CCC(C2)C1(C)C (stereo not given) |  | -1.24%
Cc1ccc(/C(=C\CN2CCCC2)c2ccccn2)cc1 |  | -1.28%
O=C(O)CP(=O)(O)O |  | -3.08%
O=C(O)CN(CCN(CC(=O)O)CC(=O)O)CCN(CC(=O)O)CC(=O)O |  | -7.74% [at 25.8 µM]
COc1cc(Cc2cnc(N)nc2N)cc(OC)c1OC | inactive | 
O=C(CCNNC(=O)c1ccncc1)NCc1ccccc1 |  | 0.728%
CC1=NS(=O)(=O)c2cc(Cl)ccc2N1 | inactive | 
CCCN(CCC)C(=O)C(CCC(=O)O)NC(=O)c1ccccc1 (stereo not given) |  | -2.72%
C[N+](C)(C)CCCCCCCCCC[N+](C)(C)C |  | 1.41%

Compound | outcome | activity change, negative = inhibition
Cc1scc2c1N(C(=O)CN1CCN(C)CC1)c1ccccc1NC2=O | inactive | 
c1cc(CN2CCCCC2)cc(OCCCNc2nc3ccccc3s2)c1 | inactive | 
CCCCNc1c(C(=O)OCC)c(C)nc2c1cnn2CC | inactive | 
NC(N)=N/N=C/c1c(Cl)cccc1Cl |  | 5.62%
Nc1c2c(nc3ccccc13)CCCC2O (stereo not given) |  | -4.54%
CC(C)(C)NCC(O)c1cc(O)cc(O)c1 (stereo not given) |  | -12.6%
CC[N+](C)(C)c1cccc(O)c1 |  | 2.19%
COCC(=O)O[C@]1(CCN(C)CCCc2nc3ccccc3[nH]2)CCc2cc(F)ccc2[C@@H]1C(C)C | inactive | 
CC(=O)OCC1=C(C(=O)O)N2C(=O)[C@@H](NC(=O)Cc3cccs3)[C@H]2SC1 |  | -2.62%
FC(F)(F)c1ccccc1-n1ccnc1 | inactive | 
CC(C)NCC(O)c1cc(O)cc(O)c1 (stereo not given) |  | -11.5%
CCN(CC)CCOCCOC(=O)C1(c2ccccc2)CCCC1 | inactive | 
Cc1ccc(Cl)c(Nc2ccccc2C(=O)O)c1Cl |  | -10.1%
Cc1ccc(S(=O)(=O)NC(=O)NN2CCCCCC2)cc1 | inactive | 
CN1CCN(C2=Nc3ccccc3Oc3ccc(Cl)cc32)CC1 |  | -4.97%
CCC(=O)c1ccc2c(c1)N(CCCN(C)C)c1ccccc1S2 |  | -2.78%
COc1ccc(CCN(C)CCCC(C#N)(c2cc(OC)c(OC)c(OC)c2)C(C)C)cc1OC (stereo not given) | inactive | 
NC1=NCC2c3ccccc3Cc3ccccc3N12 (stereo not given) |  | -6.17%
CCN1CCC[C@H]1CNC(=O)c1c(O)c(Cl)cc(Cl)c1OC | inactive | 
COCCc1ccc(OCC(O)CNC(C)C)cc1 (stereo not given) |  | -0.181%
